Assay results from PubChem BioAssay AID504339 (National Center for Advancing Translational Sciences (NCATS), 2011).
The campaign covered roughly 390,000 compounds. About 17,000 (4.4%) were called active. A call without a number means that no potency is given here. Inconclusive results (about 8%) are left out. Calls come from the whole dose curve; as a rule, active = well fitted inhibition curve with a large enough effect; inconclusive = small, poorly fitted or top-dose-only effect; inactive = no such curve, though single readings can be large or run the other way. The full list was thinned out, with actives kept by preference.

Target: Lysine-specific demethylase 4A (Homo sapiens) (UniProt O75164)
Sequence (O75164 whole entry, looked up, the tested form may be a part): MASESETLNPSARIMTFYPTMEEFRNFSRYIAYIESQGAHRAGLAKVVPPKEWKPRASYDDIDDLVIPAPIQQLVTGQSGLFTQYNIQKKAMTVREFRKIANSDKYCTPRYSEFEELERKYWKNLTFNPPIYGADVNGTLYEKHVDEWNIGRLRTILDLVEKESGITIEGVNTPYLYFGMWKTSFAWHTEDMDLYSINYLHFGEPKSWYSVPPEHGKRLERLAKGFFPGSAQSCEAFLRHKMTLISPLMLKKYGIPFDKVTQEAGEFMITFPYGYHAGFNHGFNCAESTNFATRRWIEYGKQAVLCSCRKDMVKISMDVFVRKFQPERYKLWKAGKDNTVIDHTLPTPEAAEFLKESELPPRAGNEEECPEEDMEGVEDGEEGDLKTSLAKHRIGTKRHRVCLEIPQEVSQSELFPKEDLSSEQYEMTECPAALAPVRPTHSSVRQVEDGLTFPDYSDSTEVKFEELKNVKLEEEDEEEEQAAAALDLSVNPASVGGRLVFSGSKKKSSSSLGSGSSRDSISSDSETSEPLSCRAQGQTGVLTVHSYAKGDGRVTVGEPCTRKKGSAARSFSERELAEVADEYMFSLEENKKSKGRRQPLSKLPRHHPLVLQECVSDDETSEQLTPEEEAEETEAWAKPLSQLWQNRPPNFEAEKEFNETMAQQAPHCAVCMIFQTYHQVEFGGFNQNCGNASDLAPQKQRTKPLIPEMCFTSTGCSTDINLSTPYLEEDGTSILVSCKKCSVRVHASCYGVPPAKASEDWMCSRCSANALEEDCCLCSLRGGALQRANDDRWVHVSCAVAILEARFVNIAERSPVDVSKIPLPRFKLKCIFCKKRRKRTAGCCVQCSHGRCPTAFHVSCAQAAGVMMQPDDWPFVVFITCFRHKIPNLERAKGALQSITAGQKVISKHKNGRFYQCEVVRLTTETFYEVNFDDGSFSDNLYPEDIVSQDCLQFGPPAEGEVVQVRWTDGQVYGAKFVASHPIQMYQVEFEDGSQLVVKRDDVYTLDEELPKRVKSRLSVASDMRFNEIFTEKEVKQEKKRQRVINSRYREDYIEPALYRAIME
Experiment: qHTS Assay for Inhibitors of JMJD2A-Tudor Domain; note: nearly all actives have a fitted effect of over 50% in size
Conditions: AlphaScreen JMJD2A-Tudor / H3K4me3 peptide binding; series mostly up to 114 µM
Potency is the fitted concentration of half-maximal effect.

| SMILES | Potency |
| --- | --- |
| CCC(=O)N1CCc2cc(S(=O)(=O)NC(C(=O)NCCc3ccc(C)cc3)C(C)C)ccc21 (centres undefined) | inactive |
| O=C(OCN1C(=O)c2ccccc2C1=O)/C(=C\c1ccco1)NC(=O)c1ccccc1 | inactive |
| O=C(c1cccc(Cl)c1)N1CCN(CCc2ccncc2)CC1 | inactive |
| CCCS(=O)(=O)C(=C1Nc2ccccc2N1)S(=O)(=O)CCC | inactive |
| CC(Sc1nnnn1C)C(=O)NC(=O)NC1CCCCC1 (centres undefined) | inactive |
| COc1cc(CNCc2ccc(OC)c3ccccc23)cc(OC)c1OC | 25.1 µM (active) |
| COc1ccccc1OCC(=O)OCc1cc(-c2ccco2)on1 | inactive |
| N#C/C(=C/c1cccc([N+](=O)[O-])c1)c1nnc2n1CCCCC2 | inactive |
| CCC1CCCCN1C(=O)Cn1c(=O)n(CCCCCC(=O)NCc2ccccc2)c(=O)c2sccc21 (centres undefined) | inactive |
| CCN1CCN(C(=O)N[C@@H](C(=O)N[C@@H]2C(=O)N3C(C(=O)O)=C(CSc4nnnn4C)CS[C@H]23)c2ccc(O)cc2)C(=O)C1=O | inactive |
| CC(=O)c1ccc(NS(=O)(=O)c2ccc(-c3cc(C)no3)s2)cc1 | inactive |
| CN(C)C(=O)CSc1n[nH]c(-c2ccco2)n1 | inactive |
| Cc1ccc2c(c1)C(c1ccccc1)N(C(=O)c1ccc(S(=O)(=O)N3CCOCC3)cc1)CC(=O)N2 (centres undefined) | 50.1 µM (active) |
| CCOc1ccc(N(CC)S(=O)(=O)N2CCCC(C(=O)NCc3ccc(SC)cc3)C2)cc1 (centres undefined) | inactive |
| CCOC(=O)c1cnc(SCC(=O)Nc2ccccc2C(=O)OC)nc1N | inactive |
| CCNC(=O)c1cc2n(n1)CCCN(Cc1ccc(C)cc1)C2=O | inactive |
| CCOc1ccc(-c2nonc2NC(=O)c2oc3ccc(CC)cc3c2C)cc1 | inactive |
| Cc1ccc2nc(N3CCN(c4cccc(Cl)c4)CC3)c3nnnn3c2c1 | inactive |
| CCOC(=O)c1c(C)oc2nc(C)nc(N(CC(C)C)CC(C)C)c12 | inactive |
| O=C1CN(Cc2ccccc2)S(=O)(=O)c2ccccc21 | 79.4 µM (active) |
| Fc1ccc(CSc2nc(NCc3ccccc3)c3ccccc3n2)cc1 | inactive |
| CC1=C(C(=O)OCC(C)C)C(c2ccc(OCc3ccccc3)cc2)N2C(=O)CCSC2=N1 (centres undefined) | inactive |

| SMILES | Potency |
| --- | --- |
| Cc1c(NS(=O)(=O)c2ccc(Cl)cc2)c(=O)n(-c2ccccc2)n1C | inactive |
| CCCCC(=O)NC(c1ccc(OC)c(OC)c1)c1ccc2cccnc2c1O (centres undefined) | 56.2 µM (active) |
| COc1ccccc1Nc1cc(C(=O)NCCCN(C)C2CCCCC2)c2ccccc2n1 | inactive |
| COc1cc(NS(=O)(=O)c2ccc(NC(=S)NC(=O)c3ccccc3)cc2)nc(OC)n1 | inactive |
| CCOc1ccc(C(=O)CCN2CCOCC2)cc1 | inactive |
| CSc1ncc(C(=O)NCc2ccccc2Cl)c(C(F)(F)F)n1 | inactive |
| CCNC(=O)CC1C(=O)N(c2ccc(F)cc2)C(=O)N1Cc1ccc(C)cc1 (centres undefined) | inactive |
| Cc1noc(C)c1-c1ccc2ncnc(NCc3ccc(F)c(F)c3)c2c1 | inactive |
| CCCn1c(C)cc(-c2csc(NC(=O)CCc3nc4ccccc4c(=O)[nH]3)n2)c1C | inactive |
| COc1ccccc1CNc1ccc(-c2nc(-c3ccccc3C)no2)cc1[N+](=O)[O-] | inactive |
| CC(=O)N1CCCc2cc(S(=O)(=O)N3CCC(C(=O)NCc4ccc(F)cc4)CC3)ccc21 | inactive |
| Cc1ccccc1CN1C[C@@H]2C[C@@H](c3ccc4nsnc4c3)N3CCC[C@@]23C1=O | inactive |
| CCOC(=O)C1=C(c2ccc(OC)cc2)C(=O)c2ccccc2C1=O | 39.8 µM (active) |
| O=C(NCCCO)C(=O)Nc1c2c(nn1-c1ccc(F)cc1)CSC2 | inactive |
| COc1cc(OC)c(C(=O)Nc2ccccc2-c2ccccc2)cc1OC | inactive |
| CN(C)c1ccc(C(CNC(=O)c2ccc(F)cc2)c2c[nH]c3ccccc23)cc1 (centres undefined) | 25.1 µM (active) |
| Cc1ccc(C)c(Cn2c(=O)n(CCC(=O)NCc3ccc4c(c3)OCO4)c(=O)c3sccc32)c1 | inactive |
| COc1ccc(NCc2nnc(SCc3ccccc3)n2-c2ccc(OC)cc2)cc1 | 50.1 µM (active) |
| CC(=O)c1c(C)n(-c2ccc(N(C)C)cc2)c2ccc(OCC(N)=O)cc12 | 79.4 µM (active) |
| CC/C=C/C(=O)N1CC2(CC(c3cccc(NC(=O)CC)c3)=NO2)C[C@H]1C(N)=O (some centres undefined) | inactive |
| Cc1ccc2c(=O)c(C(=O)c3ccc(Cl)cc3)cn(CC(=O)NC3CCCCC3)c2n1 | inactive |
| CCCCOc1ccc(C(=O)N2CC(=O)Nc3ccc(Br)cc3C2c2ccc(F)cc2)cc1 (centres undefined) | inactive |

| SMILES | Potency |
| --- | --- |
| COc1cc(CN(C(=O)c2ccccc2Br)c2ccccn2)cc(OC)c1OC | inactive |
| O=C1Nc2ccc(Br)cc2/C1=N/N=C/C1=C(N2CCOCC2)C(=C\c2ccccc2)/CC1 | 5.01 µM (active) |
| CCOC(=O)c1c(NC(=O)Cc2coc3ccc(CC)cc23)sc2c1CCC2 | inactive |
| Cc1ccc2nc(COc3cccc(NC(=O)c4cccc(Cl)c4)c3)cc(=O)n2c1 | inactive |
| CNc1nc(=O)n(C2CCCO2)cc1C (centres undefined) | inactive |
| Cc1cc2c(cc1C)NC1(C[C@H]3CCC(=O)N4CC[C@@H](C1)[C@@H]34)C(=NC(C)(C)CC(C)(C)C)N2 (some centres undefined) | 15.8 µM (active) |
| CCOc1cc(CN2CCN(C(=O)CC(C)C)CC2)ccc1OC | 3.16 µM (active) |
| c1ccc(COc2ccccc2CNCc2cccnc2)cc1 | inactive |
| O=C(NCCc1ccccc1)c1cnc2sc(N3CCCC3)nn2c1=O | inactive |
| O=C(CCc1ccccc1)NCc1ccc2c(c1)CCN2C(=O)c1ccccc1 | inactive |
| CCC(=O)Nc1c(C(=O)N2CCN(c3ccc(F)cc3)CC2)oc2ccccc12 | inactive |
| Cc1cc(NC(=O)C2CCC(CNS(=O)(=O)c3ccc(Br)s3)CC2)ccc1Br (centres undefined) | inactive |
| Brc1ccccc1C1N=C(c2ccccc2)NO1 (centres undefined) | inactive |
| COc1cc(OC)cc(-c2nnc(SCC(=O)Nc3ccc(C(=O)O)cc3)s2)c1 | inactive |
| O=C(CCCCCn1c(=O)[nH]c2ccccc2c1=O)NCCc1c[nH]c2ccccc12 | inactive |
| Cc1cc(C)n(-c2nnc(N3CCN(c4ccccc4)CC3)nn2)n1 | 50.1 µM (active) |
| COc1ccc(Cc2nc3ccc(C(=O)NCc4ccccc4C)cc3o2)cc1 | inactive |
| CCC(=O)N1c2ccccc2CC1C(=O)N1CCN(c2cccc(OC)c2)CC1 (centres undefined) | inactive |
| CCN(c1ccccc1)S(=O)(=O)c1ccc2[nH]c(=O)[nH]c2c1 | 56.2 µM (active) |
| O=C1CC(c2ccccc2)CC2=C1C(c1ccco1)n1nc(C(F)(F)F)nc1N2 (centres undefined) | inactive |
